Records with an inconclusive call do not appear. Where a call stands in place of a potency, no number is given. Unmarked numbers belong to inactive results. Activity calls are given as the source filed them. Unless noted, calls follow the shape of the dose curve; as a rule, active = well fitted curve in the direction sought with a large enough effect in the repeat runs; inconclusive = weak or mixed curves; inactive = no such curve, though single readings can be large; an effect the other way counts as inactive or inconclusive.
Legend:
[1] = qHTS assay to identify small molecule antagonists of the thyroid receptor (TR) signaling pathway - cell viability counter screen (AID 743064); also: nearly all actives have a fitted effect of over 50% in size
How it was run: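 Rat GH3 pituitary tumor cells stably expressing two TR response elements driving luciferase were plated, rested 4 h, then dosed with library compounds and T3 (1 nM final). After 23.5 h at 37 °C, CellTiter-Fluor was added for 30 min and fluorescence recorded.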

[2] = qHTS assay to identify small molecule antagonists of the thyroid receptor (TR) signaling pathway (AID 743065); also: series mostly up to about 70 µM; nearly all actives have a fitted effect of over 55% in size
How it was run: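 GH3.TRE-Luc rat pituitary cells carrying two TR response elements driving luciferase were plated for 4 h, given compound plus 1 nM T3 (final), and incubated 23.5 h at 37 C. ONE-Glo luminescence measured reporter inhibition; CellTiter-Fluor fluorescence tracked cytotoxicity.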

[3] = system: thyroid hormone receptor (rat, GH3 cells); experiment: qHTS assay to identify small molecule agonists of the thyroid receptor (TR) signaling pathway (AID 743066; calls by dose curve)
[4] = target: Estrogen receptor (Homo sapiens) (UniProt P03372); experiment: qHTS assay to identify small molecule antagonists of the estrogen receptor alpha (ER-alpha) signaling pathway (AID 743069; active = well fitted curve in the direction sought with a large enough effect in the signal ratio in the repeat runs, not every such curve was filed as active; the % refers to the signal ratio)
How it was run: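 Screening used a UAS-driven beta-lactamase reporter integrated into HEK293 cells expressing ER-alpha, stimulated with 17beta-estradiol alongside test compounds over 18 hr at 37C; signal came from LiveBLAzer B/G FRET fluorescence.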

[5] = qHTS assay to identify small molecule antagonists of the estrogen receptor alpha (ER-alpha) signaling pathway - cell viability counter screen (AID 743074; calls by dose curve; also: nearly all actives have a fitted effect of over 45% in size)
[6] = target: Estrogen receptor (Homo sapiens) (UniProt P03372); experiment: qHTS assay to identify small molecule agonists of the estrogen receptor alpha (ER-alpha) signaling pathway (AID 743075; calls by dose curve)
[7] = target: Estrogen receptor (Homo sapiens) (UniProt P03372); experiment: qHTS assay to identify small molecule agonists of the estrogen receptor alpha (ER-alpha) signaling pathway using the BG1 cell line (AID 743079); also: nearly all actives have a fitted effect of over 20% in size; also: potency is read from the fitted curve at half-maximal effect
[8] = qHTS assay to identify small molecule antagonists of the estrogen receptor alpha (ER-alpha) signaling pathway using the BG1 cell line (AID 743080; calls by dose curve;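 also: BG1 cells stimulated with 17beta-estradiol alongside compound; series mostly up to about 70 µM; nearly all actives have a fitted effect of over 25% in size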)
How it was run: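 Endogenous full-length ER-alpha in BG1-Luc-4E2 cells drives a stably integrated 4×ERE luciferase gene; compounds were tested against 17beta-estradiol over 21.5 h, with luminescence and multiplexed viability fluorescence recorded.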

[9] = qHTS assay to identify small molecule antagonists of the estrogen receptor alpha (ER-alpha) signaling pathway using the BG1 cell line - cell viability counter screen (AID 743081);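 also: compound given together with 17beta-estradiol as the ER stimulus; series mostly up to about 70 µM; nearly all actives have a fitted effect of over 45% in size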
Aromatase (Homo sapiens) = Aromatase (Homo sapiens) (UniProt P11511); experiment: qHTS assay to identify aromatase inhibitors (AID 743083); also: series mostly up to about 70 µM; nearly all actives have a fitted effect of over 55% in size
[10] = qHTS assay to identify aromatase inhibitors - cell viability counter screen (AID 743084);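 also: cells stimulated with testosterone during compound exposure; nearly all actives have a fitted effect of over 55% in size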
[11] = target: Peroxisome proliferator-activated receptor gamma (Homo sapiens) (UniProt P37231); experiment: qHTS assay to identify small molecule agonists of the peroxisome proliferator-activated receptor gamma (PPARg) signaling pathway (AID 743094; active = well fitted activation curve with a large enough effect in the signal ratio in the repeat runs, not every such curve was filed as active; the % refers to the signal ratio)
How it was run: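 Agonism was assessed in a beta-lactamase reporter system, HEK293H cells with a stably integrated UAS-bla construct under PPARg control; the 17 h treatment at 37C preceded a 1 h room-temperature FRET substrate read.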

[12] = qHTS assay to identify small molecule antagonists of the peroxisome proliferator-activated receptor gamma (PPARg) signaling pathway - cell viability counter screen (AID 743194); also: nearly all actives have a fitted effect of over 55% in size
How it was run: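 PPARg-UAS-bla HEK293H cells were plated, rested 5 h at 37 C, then treated with compounds plus rosiglitazone (50 nM final) for 17 h at 37 C; viability was then read by CellTiter-Glo luminescence after 30 min at room temperature.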

[13] = qHTS assay for small molecule agonists of the antioxidant response element (ARE) signaling pathway - cell viability counter screen (AID 743203; calls by dose curve; also: nearly all actives have a fitted effect of over 55% in size)
How it was run: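 ATP content via CellTiter-Glo luminescence served as the viability measure. Cells: ARE-bla HepG2, 2,000 per well. Exposure: 16 hrs, 37C/5% CO2.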

[14] = qHTS assay for small molecule activators of the heat shock response signaling pathway - cell viability counter screen (AID 743209); also: nearly all actives have a fitted effect of over 50% in size
How it was run: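 Compounds dissolved in DMSO were added to overnight-plated HSE-bla HeLa cells and left 5 h at 37 C. Cell viability was quantified by luminescence using CellTiter-Glo.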

[15] = qHTS assay for small molecule activators of the heat shock response signaling pathway (AID 743210; active = well fitted activation curve with a large enough effect in the signal ratio in the repeat runs, with a control signal flat, not every such curve was filed as active; the % refers to the signal ratio;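 also: HeLa cells with beta-lactamase reporter driven by heat shock elements; series mostly up to about 63 µM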)
How it was run: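 Activation of heat shock element-controlled beta-lactamase expression is measured in HeLa cells by LiveBLAzer FRET fluorescence, with compound exposure lasting 5 h at 37 C and substrate loading 2.5 h at room temperature.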

[16] = qHTS assay to identify small molecule that activate the aryl hydrocarbon receptor (AhR) signaling pathway - cell viability counter screen (AID 743086);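 also: HepG2 liver cells carrying the AhR DRE luciferase reporter; series mostly up to about 70 µM; nearly all actives have a fitted effect of over 45% in size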
How it was run: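 HepG2-AhR-luc (HG2L7.5c1) cells, 4000/well, were preincubated 5 h at 37C, exposed to compound in qHTS format for 24 hr at 37C, then given CellTiter-Fluor for 30 min; viability was read as fluorescence in the reporter wells.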

[17] = qHTS assay for small molecule agonists of the antioxidant response element (ARE) signaling pathway (AID 743202; active = well fitted activation curve with a large enough effect in the signal ratio in the repeat runs, not every such curve was filed as active; the % refers to the signal ratio)
How it was run: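 Steps: seed ARE-bla HepG2 cells (2,000/well); incubate 5 h at 37 C; add compounds by pin tool; incubate 16 h at 37 C; add FRET substrate; read fluorescence after 2 h at RT.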

[18] = target: Aryl hydrocarbon receptor (Homo sapiens) (UniProt P35869); experiment: qHTS assay to identify small molecule that activate the aryl hydrocarbon receptor (AhR) signaling pathway (AID 743085);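 also: HG2L7.5c1 human HepG2 liver cells with stably integrated DRE-driven firefly reporter; series mostly up to about 70 µM; nearly all actives have a fitted effect of over 15% in size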
How it was run: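 Compounds were tested in HepG2 hepatocellular carcinoma cells harbouring a stably integrated luciferase gene under control of 20 DREs. Increased reporter signal after 24 h treatment at 37C was taken as AhR activation.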

[19] = target: Peroxisome proliferator-activated receptor gamma (Homo sapiens) (UniProt P37231); experiment: qHTS assay to identify small molecule antagonists of the peroxisome proliferator-activated receptor gamma (PPARg) signaling pathway (AID 743191; calls by dose curve; also: series mostly up to about 63 µM; nearly all actives have a fitted effect of over 30% in size)
How it was run: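 GeneBLAzer PPARg UAS-bla HEK293H cells carrying a UAS-driven beta-lactamase reporter were plated at 3000 cells/well, preincubated 5 h at 37C, then given compound for 17 h at 37C; LiveBLAzer B/G FRET substrate was read after 1 h at room temperature.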

Chain of Aromatase (Homo sapiens) (P11511 whole entry, looked up): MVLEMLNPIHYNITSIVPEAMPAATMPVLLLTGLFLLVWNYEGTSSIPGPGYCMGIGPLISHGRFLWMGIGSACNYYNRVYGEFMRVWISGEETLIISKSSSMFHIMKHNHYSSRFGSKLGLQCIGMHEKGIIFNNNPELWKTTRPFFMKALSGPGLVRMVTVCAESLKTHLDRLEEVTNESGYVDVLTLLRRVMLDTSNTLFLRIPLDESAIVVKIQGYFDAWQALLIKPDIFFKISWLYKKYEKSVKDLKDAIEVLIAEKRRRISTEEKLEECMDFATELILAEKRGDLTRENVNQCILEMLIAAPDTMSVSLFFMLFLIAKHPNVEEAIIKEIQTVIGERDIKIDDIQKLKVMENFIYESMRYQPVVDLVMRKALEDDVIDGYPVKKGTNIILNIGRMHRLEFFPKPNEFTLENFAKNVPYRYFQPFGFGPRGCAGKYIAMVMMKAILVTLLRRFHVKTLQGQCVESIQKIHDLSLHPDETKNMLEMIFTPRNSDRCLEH
Chain of Aryl hydrocarbon receptor (Homo sapiens) (P35869 whole entry, looked up): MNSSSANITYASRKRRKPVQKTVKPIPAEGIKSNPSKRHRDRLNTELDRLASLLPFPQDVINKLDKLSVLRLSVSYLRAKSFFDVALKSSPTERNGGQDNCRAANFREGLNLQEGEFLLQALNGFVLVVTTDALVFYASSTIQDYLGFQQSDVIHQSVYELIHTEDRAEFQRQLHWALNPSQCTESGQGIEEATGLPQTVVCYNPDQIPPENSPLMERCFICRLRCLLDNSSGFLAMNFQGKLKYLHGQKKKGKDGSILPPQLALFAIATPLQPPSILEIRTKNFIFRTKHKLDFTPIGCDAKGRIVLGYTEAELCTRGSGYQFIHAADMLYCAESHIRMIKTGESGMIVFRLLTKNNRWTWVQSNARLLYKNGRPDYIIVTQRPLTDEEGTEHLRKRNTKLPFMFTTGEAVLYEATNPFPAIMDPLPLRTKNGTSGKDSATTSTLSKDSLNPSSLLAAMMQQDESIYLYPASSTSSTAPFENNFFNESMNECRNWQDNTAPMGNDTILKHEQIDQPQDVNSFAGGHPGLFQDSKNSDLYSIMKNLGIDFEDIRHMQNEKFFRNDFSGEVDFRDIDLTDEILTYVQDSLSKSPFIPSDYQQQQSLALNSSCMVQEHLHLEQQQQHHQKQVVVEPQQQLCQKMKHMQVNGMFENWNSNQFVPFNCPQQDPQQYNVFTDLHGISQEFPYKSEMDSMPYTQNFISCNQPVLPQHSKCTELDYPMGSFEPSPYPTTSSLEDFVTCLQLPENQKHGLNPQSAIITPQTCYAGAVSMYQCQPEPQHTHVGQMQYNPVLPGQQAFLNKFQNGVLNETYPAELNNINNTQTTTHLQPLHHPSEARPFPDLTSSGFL
Chain of Estrogen receptor (Homo sapiens) (P03372 whole entry, looked up): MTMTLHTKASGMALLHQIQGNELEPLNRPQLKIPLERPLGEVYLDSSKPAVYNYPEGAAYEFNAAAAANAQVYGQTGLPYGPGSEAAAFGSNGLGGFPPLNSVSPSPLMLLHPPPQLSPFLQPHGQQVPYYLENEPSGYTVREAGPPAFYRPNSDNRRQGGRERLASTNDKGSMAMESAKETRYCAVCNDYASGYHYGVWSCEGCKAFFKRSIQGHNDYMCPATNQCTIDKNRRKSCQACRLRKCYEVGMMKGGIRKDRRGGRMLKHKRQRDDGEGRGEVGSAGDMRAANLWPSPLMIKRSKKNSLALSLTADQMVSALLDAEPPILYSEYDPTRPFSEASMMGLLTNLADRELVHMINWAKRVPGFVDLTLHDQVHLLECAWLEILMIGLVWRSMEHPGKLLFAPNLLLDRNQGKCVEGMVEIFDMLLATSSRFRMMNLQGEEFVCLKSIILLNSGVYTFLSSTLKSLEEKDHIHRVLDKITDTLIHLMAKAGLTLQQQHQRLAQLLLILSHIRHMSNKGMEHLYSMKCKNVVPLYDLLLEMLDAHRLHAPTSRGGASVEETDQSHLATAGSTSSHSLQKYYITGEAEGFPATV
Chain of Peroxisome proliferator-activated receptor gamma (Homo sapiens) (P37231 whole entry, looked up): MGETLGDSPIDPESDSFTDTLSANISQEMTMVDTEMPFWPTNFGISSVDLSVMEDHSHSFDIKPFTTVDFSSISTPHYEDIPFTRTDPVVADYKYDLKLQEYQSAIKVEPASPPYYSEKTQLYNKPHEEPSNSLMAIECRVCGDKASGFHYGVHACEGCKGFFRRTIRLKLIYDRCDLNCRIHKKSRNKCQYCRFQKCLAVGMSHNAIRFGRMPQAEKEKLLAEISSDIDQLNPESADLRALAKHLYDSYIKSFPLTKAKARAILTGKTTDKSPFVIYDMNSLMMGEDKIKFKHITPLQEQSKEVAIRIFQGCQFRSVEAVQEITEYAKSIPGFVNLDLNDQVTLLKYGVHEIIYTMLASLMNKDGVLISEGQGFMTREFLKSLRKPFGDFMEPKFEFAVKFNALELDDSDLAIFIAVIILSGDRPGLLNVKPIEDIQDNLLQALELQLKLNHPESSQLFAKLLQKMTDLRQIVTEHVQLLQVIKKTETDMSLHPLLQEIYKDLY

CCCCCc1cccc(=O)o1
Potency [1]: inactive
Potency [2]: inactive
outcome [3]: inactive
outcome [4]: inactive
outcome [5]: inactive
Potency [6]: inactive
Potency [7]: inactive
outcome [8]: inactive
Potency [9]: inactive
outcome (Aromatase (Homo sapiens)): inactive
Potency [10]: inactive
Potency [11]: inactive
outcome [12]: inactive
outcome [13]: inactive
Potency [14]: inactive
outcome [15]: inactive

N[C@@H](CSCCCO)C(=O)O
Potency [1]: inactive
Potency [2]: inactive
outcome [3]: inactive
outcome [4]: inactive
outcome [5]: inactive
Potency [6]: inactive
Potency [7]: inactive
outcome [8]: inactive
Potency [9]: inactive
outcome (Aromatase (Homo sapiens)): inactive
Potency [10]: inactive
Potency [16]: inactive
Potency [11]: inactive
outcome [12]: inactive
Potency [17]: inactive
outcome [13]: inactive
Potency [14]: inactive
outcome [15]: inactive

CCCCCCCCCCOC(C)=O
Potency [1]: inactive
Potency [2]: inactive
outcome [3]: inactive
outcome [4]: inactive
outcome [5]: inactive
Potency [6]: inactive
Potency [7]: 61.1 µM (active)
outcome [8]: inactive
Potency [9]: inactive
outcome (Aromatase (Homo sapiens)): inactive
Potency [10]: inactive
Potency [18]: inactive
Potency [11]: inactive
outcome [19]: inactive
outcome [12]: inactive
outcome [13]: inactive
Potency [14]: inactive
outcome [15]: inactive

COC(=O)c1ccccc1C(=O)O
Potency [1]: inactive
Potency [2]: inactive
outcome [3]: inactive
outcome [4]: inactive
outcome [5]: inactive
Potency [6]: inactive
Potency [7]: inactive
outcome [8]: inactive
Potency [9]: inactive
outcome (Aromatase (Homo sapiens)): inactive
Potency [10]: inactive
Potency [18]: inactive
Potency [16]: inactive
Potency [11]: inactive
outcome [12]: inactive
Potency [17]: inactive
outcome [13]: inactive
Potency [14]: inactive
outcome [15]: inactive

CCC/C=C(\C=O)CC
Potency [1]: inactive
Potency [2]: inactive
outcome [3]: inactive
outcome [4]: inactive
outcome [5]: inactive
Potency [6]: inactive
Potency [7]: inactive
outcome [8]: inactive
Potency [9]: inactive
outcome (Aromatase (Homo sapiens)): inactive
Potency [10]: inactive
Potency [18]: inactive
Potency [16]: inactive
outcome [12]: inactive
Potency [17]: inactive
outcome [13]: inactive
Potency [14]: inactive
outcome [15]: inactive

O=C(O)CCCCCC(=O)O
Potency [1]: inactive
Potency [2]: inactive
outcome [3]: inactive
outcome [4]: inactive
outcome [5]: inactive
Potency [6]: inactive
Potency [7]: inactive
outcome [8]: inactive
Potency [9]: inactive
outcome (Aromatase (Homo sapiens)): inactive
Potency [10]: inactive
Potency [18]: inactive
Potency [11]: inactive
outcome [19]: inactive
Potency [14]: inactive
outcome [15]: inactive

CC(C)Cn1cnc2c1c(=O)n(C)c(=O)n2C
Potency [1]: inactive
Potency [2]: inactive
outcome [3]: inactive
outcome [4]: inactive
outcome [5]: inactive
Potency [6]: inactive
Potency [7]: inactive
outcome [8]: inactive
Potency [9]: inactive
outcome (Aromatase (Homo sapiens)): inactive
Potency [10]: inactive
Potency [18]: inactive
Potency [16]: inactive
Potency [11]: inactive
outcome [19]: inactive
outcome [12]: inactive
Potency [17]: inactive
outcome [13]: inactive
Potency [14]: inactive
outcome [15]: inactive

CC(C)Nc1ccccc1
Potency [1]: inactive
Potency [2]: inactive
outcome [3]: inactive
outcome [4]: inactive
outcome [5]: inactive
Potency [6]: inactive
Potency [7]: inactive
outcome [8]: inactive
Potency [9]: inactive
outcome (Aromatase (Homo sapiens)): inactive
Potency [10]: inactive
Potency [18]: inactive
Potency [16]: inactive
Potency [11]: inactive
outcome [19]: inactive
outcome [12]: inactive
Potency [17]: inactive
Potency [14]: inactive
outcome [15]: inactive
